# FBW7 activator: activators of human E3 ligase FBW7 | Q969H0 | AlphaScreen FBW7–phospho-cyclin E peptide binding, activator screen | normalized activity (activation), % at 26.1 µM | actives 0.13% (n = 650,000) | AID 1259310; in the data active means normalized activity above about 1.9%;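 further: purified mutant Fbw7 with reduced substrate affinity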
# MITF inh: inhibitors of human MITF; O75030; AlphaScreen MITF homodimerization, bead proximity signal; actives 0.91% (n = 650,000); inhibition, % at 2.6 µM; AID 1259374; in the data active means inhibition above about 50%;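 further: 0% = vehicle wells with protein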
# GPR151 ag: activators of human GPR151; PathHunter beta-arrestin GPR151 cells, luminescence; activation, % at 11.2 µM; actives 1% (n = 650,000); AID 1508602; in the data active means activation above about 4.9%;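 further: 0% = median of compound wells and 100% = cells with positive control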
# Target sequence (Q8TDV0 whole entry, looked up): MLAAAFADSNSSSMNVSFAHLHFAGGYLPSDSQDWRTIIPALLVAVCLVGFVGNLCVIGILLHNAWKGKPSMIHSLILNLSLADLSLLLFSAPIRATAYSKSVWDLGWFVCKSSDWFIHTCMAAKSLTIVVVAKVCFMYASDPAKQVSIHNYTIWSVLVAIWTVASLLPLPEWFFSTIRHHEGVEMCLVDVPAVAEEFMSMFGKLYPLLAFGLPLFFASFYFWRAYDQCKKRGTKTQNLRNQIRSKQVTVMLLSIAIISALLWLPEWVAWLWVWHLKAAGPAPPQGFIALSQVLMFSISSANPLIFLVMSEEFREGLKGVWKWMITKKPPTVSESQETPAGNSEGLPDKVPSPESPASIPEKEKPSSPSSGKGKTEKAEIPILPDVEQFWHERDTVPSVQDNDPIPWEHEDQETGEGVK
# TEAD-YAP block: TEAD-YAP interaction inhibition; HEK-TIYL cells, TEAD-Gal4/YAP UAS-luciferase luminescence; inhibition, % at 9.12 µM; actives 1.4% (n = 640,000); in the data active means inhibition above about 32%;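 further: 0% = median of test compound wells and 100% = reference inhibitor wells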
# * marks the source's active call; other numbers are inactive results. This is a sample that favours compounds with a hit; in the whole collection about 3.5% have one here.
SMILES,FBW7 activator,MITF inh,GPR151 ag,TEAD-YAP block
CCOC(=O)c1c(C)oc2ccc(N(C(=O)c3ccncc3)S(=O)(=O)c3ccc(C)cc3)cc12,0,-2,1,48*
O=C(COc1ccc(Cl)cc1Cl)NC(C(=O)Nc1cccc(Cl)c1)c1ccccc1 (centres undefined),0,5,-1,5
COc1ccccc1-c1nc(Cn2cnc3cc(C)c(C)cc32)no1,1,-3,3,33*
COC(=O)C(C)n1c(=O)c2c(nc3n(-c4cc(C)cc(C)c4)c(C)c(C)n23)n(C)c1=O (centres undefined),0,-11,0,12
CC(C)(C)C(=O)Nc1ccc2nn(-c3ccccc3)nc2c1,0,-2,2,82*
Cc1ccc(C)c(Nc2cc(C)nc(-c3ccccc3O)n2)c1,0,-10,0,41*
CCC(C)NC(=O)C1=CC(c2ccc(OC)cc2)=NS(=O)(=O)N1C (centres undefined),0,-2,0,1
COc1cc(CNc2ccnc3c(-c4cccc(F)c4)cnn23)cc(OC)c1OC,1.9*,9,1,4
C/C=C(\C)CN1CCC2(CC1)CC2C(=O)N1CCN(Cc2cccs2)CC1 (centres undefined),0,6,-1,2
Cn1cc(-c2cnc3c(n2)[nH]c(=O)n3Cc2cccnc2)cn1,0,6,-1,-4
COc1ccccc1N(Cc1nnc2n1CCCCC2)C(=O)Nc1cccc(Cl)c1,0,20,-1,-6
Cc1ccc(C)c(NC(=O)C2CC3c4ccccc4C2c2ccccc23)c1 (centres undefined),2.0*,1,-1,1
CC1CCCN(c2cc(NCCO)c3c4c(onc24)-c2ccccc2C3=O)C1 (centres undefined),0,26,-2,34*
COCCNC(=O)CCC1CCN(C(=O)C#Cc2ccccc2)CC1,0,2,2,38*
Clc1ccccc1CNc1ncnc2ccccc12,0,8,2,48*
Cc1ccc(C(=O)N/C(=C/c2ccc(-c3ccc(Cl)cc3)o2)C(=O)NCc2ccccc2)cc1,0,3,-1,-5
COc1ccc(-n2nc3nc[nH]c(=O)c3n2)cc1,0,6,-5,46*
O=C(CNc1n[nH]c(=O)[nH]c1=O)N/N=C/c1ccc2c(c1)OCO2,0,8,-1,1
CCCC(=O)Nc1c(CC)c(CCC)nc2ccccc12,0,5,1,3
O=C(Nc1ccc2oc(-c3cc(Br)ccc3Cl)nc2c1)c1ccc([N+](=O)[O-])o1,0,6,1,14
COc1ccc(NS(=O)(=O)c2cc(C(=O)Nc3ccccc3)ccc2OC)cc1,0,-1,-1,2
Cc1cccc(C)c1-n1c(SCc2ccccc2F)nc2c(sc(=S)n2CCc2ccccc2)c1=O,0,-13,1,-5
CN1CCN(c2ccc(-c3nc(NCCO)c4ncn(-c5ccsc5)c4n3)cc2)CC1,0,12,-1,87*
COc1cccc(CC(C2CCN(C(=O)[C@@H]3CCC(=O)N3)CC2)N(C)C(=O)CC(C)C)c1 (some centres undefined),0,5,1,5
Cc1ccc(/C=C2/SC(=Nc3cccc(C)c3)NC2=O)cc1,0,-12,-1,8
SMILES,FBW7 activator,MITF inh,GPR151 ag,TEAD-YAP block
COc1ccccc1-c1nc2s/c(=C\c3cccc(OC)c3OC)c(=O)n2n1,0,4,0,-7
CNC(=O)c1ccccc1Nc1cc(NC(=O)Cc2ccccc2F)ncc1C(F)(F)F,0,9,0,81*
COc1ccc([N+](=O)[O-])cc1NCc1ccc(OC)c2ccccc12,0,16,1,0
O=C1Nc2ccccc2/C1=N\N=C\c1ccc(O)c(O)c1O,0,58*,0,0
CC1(C)CC(N2CCCCC2)=CC(=[N+]2CCCCC2)C1,0,5,2,75*
Cc1cc(C(=O)CSc2nnc(N)s2)c(C)n1Cc1ccco1,0,7,-1,37*
CNC(=O)c1ccccc1Nc1cc(NC(=O)C(C)(C)c2ccccc2)ncc1C(F)(F)F,0,8,0,4
CN1CCN(CC(=O)Nc2c(C(=O)C3CC3)oc3ccccc23)CC1,0,-1,1,-10
Cc1ccc(CN[C@H]2C[C@H]3C(=O)N[C@@H](CCCCN)C(=O)N3C2)cc1C,0,-5,0,-3
COc1cc(/C=C/C(=O)Nc2ccc(S(=O)(=O)N3CCCCC3c3cccnc3)cc2)cc(OC)c1OC (centres undefined),0,14,1,56*
CCOC(=O)c1c(/N=c2\oc3ccccc3cc2C(=O)Nc2ccccc2)sc(C)c1C,0,-3,0,-36
CN(C)S(=O)(=O)c1ccc(S(=O)(=O)NCc2ccncc2)cc1,0,-12,1,43*
CCCNc1ccc2ncc(-c3cccc(C(N)=O)c3)n2n1,0,13,0,33*
COc1ccc(NC(=S)NCC(O)c2ccccc2)c(OC)c1 (centres undefined),0,3,0,12
O=C(N/N=C/c1cc2ccccc2cc1O)c1ccncc1,-2,54*,3,88*
CC[n+]1c(/C=C2\C=Cc3cc(C)ccc3N2C)sc(C)c1C,0,19,2,61*
O=C(Nc1onc2c1CCCC2)c1ccc(F)cc1,0,-6,-6,-1
Cc1ccc(-c2nc(-c3nonc3N)no2)cc1,0,8,2,-30
Cc1c(C(=O)NC(=S)Nc2ccc(-c3nc4ccccc4o3)cc2)oc2ccccc12,0,7,0,-1
O=C(Nc1ccccc1Cl)c1cc([N+](=O)[O-])ccc1Cl,0,4,2,36*
CCCC(=O)NC(c1cccc(F)c1)c1ccc2cccnc2c1O (centres undefined),-1,20,0,50*
Nc1nc(N)nc(CCCn2c(-c3nonc3N)nc3ccccc32)n1,0,12,0,57*
CCOC(=O)c1c(C)c(-c2ccccc2)n(CC(=O)N2CCOCC2)c1C,0,2,0,8
CC1(C)c2ccccc2N2CC(=O)NC21/C=C/c1ccccc1 (centres undefined),0,0,3,3
CCCCN(Cc1ccccc1)c1ncnc(N)c1[N+](=O)[O-],0,6,4,8
SMILES,FBW7 activator,MITF inh,GPR151 ag,TEAD-YAP block
CCN(c1ccccc1)c1ncnc(N)c1[N+](=O)[O-],0,-5,2,52*
CC1(C)CC(C(=O)N2CCOc3c(O)cc(-c4cccc(Cl)c4)cc3C2)CCO1 (centres undefined),0,15,0,-4
Cc1ccc(/C=C2\CS/C(=C\c3ccc(C)o3)C2=O)o1,-1,67*,1,-9
COc1cccc(C(=O)N(CCCN2C(=O)c3cccc4cccc(c34)C2=O)c2cccc(F)c2)c1,0,10,-1,-1
Cc1cc(CN2CCC(Oc3ccc(C(=O)NCc4ccncc4)cc3)CC2)oc1C,0,-13,0,33*
OCC1CCCN1c1nc(NC2CC2)c2ncn(-c3ccsc3)c2n1 (centres undefined),0,4,2,1
CCOc1ccc(-c2cc(C(=O)N/N=C/c3ccccn3)[nH]n2)cc1,0,21,1,34*
O=C(N/N=C/c1cc(Br)cc([N+](=O)[O-])c1O)c1cccc2ccccc12,1,7,0,0
COc1ccc(-n2[nH]c(C)c(N=O)c2=O)cc1,0,3,1,39*

# Screening data: PubChem, The Scripps Research Institute Molecular Screening Center
